According to the supplement of paper PMC6522484:
± gives the standard deviation of the averaged measurements.

Key:
DLD1 [1] = assay: cell viability (CellTiter-Glo) relative to plate median (fraction of plate median); higher = more viable cells; conditions: 5 µM; treatment time 24 h; reporter: 7TFP
Outline: (§1)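 On parallel plates, a Tecan F500 reader recorded either firefly luciferase or CellTiterGlo luminescence. The plates held colorectal cancer cells stably transduced with lentiviral TCF/Wnt firefly luciferase reporters (7TFP or TCF4/Wnt), seeded in 384-well format and treated 24 h later with library compounds at a final 5 µM for 24 h. Per-well signals were normalised to the plate median (webcellHTS2, additive, no log transformation), and two independent replicates were averaged.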

HCT116 = assay: as above; conditions: 5 µM; treatment time 24 h; reporter: TCF4/Wnt
Outline: as §1

SW480 [2] = assay: as above; conditions: 5 µM; treatment time 24 h; reporter: 7TFP
Outline: as §1

DLD1 [3] = assay: TCF/Wnt firefly luciferase reporter signal relative to plate median (fraction of plate median); higher = higher Wnt reporter signal; conditions: 5 µM; treatment time 24 h; reporter: 7TFP
Outline: as §1

SW480 [4] = assay: as above; conditions: 5 µM; treatment time 24 h; reporter: 7TFP
Outline: as §1

Row | SMILES | cell viability (DLD1 [1]) | cell viability (HCT116) | cell viability (SW480 [2]) | TCF/Wnt firefly luciferase reporter signal (DLD1 [3]) | TCF/Wnt firefly luciferase reporter signal (SW480 [4])
1 | C=C[C@H]1CN2CC[C@H]1C[C@H]2[C@H](O)c1ccnc2ccccc12 | 1.03 ± 0.059 | 1.07 ± 0.042 | 1.01 ± 0.023 | 0.862 ± 0.061 | 0.981 ± 0.028
2 | CC(NC(C)(C)C)C(=O)c1cccc(Cl)c1 (stereo not given) | 1.02 ± 0.037 | 1.02 ± 0.021 | 1.02 ± 0.021 | 1.11 ± 0.057 | 1.02 ± 0.11
